Results published in PubChem BioAssay AID493033 (ICCB-Longwood Screening Facility, Harvard Medical School, 2011).
“And” between values parts separate entries of the source, which are not always exact repeats. Identical values can stand only once. In all, about 100,000 compounds went through this assay and about 930 (0.93%) were called active. Cut-off read from the data, not from the text of the source: active = inhibition mostly above about 56% (no sharp cut-off); inactive = mostly below about 77%. Many of the other results were omitted from the sample, so actives are more common in it than they were. The source holds several records for some structures; these can differ, active in one and inactive in another.

Molecular target: Salicylate synthase (Mycobacterium tuberculosis (strain CDC 1551 / Oshkosh)) (UniProt P9WFX0)
Sequence (P9WFX0 whole entry, looked up): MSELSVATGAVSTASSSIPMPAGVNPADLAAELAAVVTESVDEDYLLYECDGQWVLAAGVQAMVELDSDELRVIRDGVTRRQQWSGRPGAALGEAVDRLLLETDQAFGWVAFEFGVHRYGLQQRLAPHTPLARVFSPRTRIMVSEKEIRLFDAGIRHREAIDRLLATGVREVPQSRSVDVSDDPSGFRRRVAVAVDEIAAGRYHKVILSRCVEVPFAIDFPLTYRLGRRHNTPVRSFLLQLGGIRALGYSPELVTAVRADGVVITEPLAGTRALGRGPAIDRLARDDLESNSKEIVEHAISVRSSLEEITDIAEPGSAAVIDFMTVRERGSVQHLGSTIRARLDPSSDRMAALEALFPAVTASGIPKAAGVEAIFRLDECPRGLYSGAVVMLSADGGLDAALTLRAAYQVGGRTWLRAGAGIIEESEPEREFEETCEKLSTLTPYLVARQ
Experiment: MbtI salicylate synthase inhibitors, primary screen, biochemical, fluorescence intensity (AID 493033)
Conditions: purified MbtI enzyme, fluorescence intensity read-out, stronger effect = higher value, concentration not given here

SMILES | inhibition
O=C(CSc1ccc(Br)cc1)c1ccco1 | 55.8% (active)
COc1ccc(NC(=S)N2CCCCC2)cc1 | -6.7% (inactive)
Cc1ccc(NC(=S)Nc2ccc(C)cc2)cc1 | 56.7% (active)
Cc1nc(Cc2nnc(SC/C(O)=C(\C#N)c3nc4ccccc4[nH]3)o2)cs1 | 25.6% (inactive)
CCOC(=O)Cc1n[nH]c(=S)n1C1CCCC1 | 13.4% (inactive)
CSC(=S)Nc1ccc(C)cc1 | -4.35% (inactive)
O=C(/C=C\c1cn(-c2ccccc2)nc1-c1cccs1)N1CCOCC1 | -50.8% (inactive)
O=C(CSc1ccc(Cl)cc1)N1CCc2ccccc21 | -9.4% (inactive)
CN(C)c1ccc(-c2ncnn2-c2ccccc2)cc1 | -9.6% (inactive)
O=C(OCCCn1c(=O)[nH]c2ccccc21)c1ccc(S(=O)(=O)N2CCOCC2)cc1 | -5% (inactive)
COc1ccc(-c2nc3sc(-c4ccc(OC)cc4)nc3s2)cc1 | 84.3% (active)
CN=Cc1cc(-c2ccccc2)sc1S | 95.8% (active)
O=C(c1ccc(Cl)cc1)N1CCCC1 | -5.1% (inactive)
CCCCS(=O)(=O)N(O)c1ccc(Cl)cc1 | 84.8% (active)
COc1ccc(-c2nnc(SCC(=O)NC3CCCc4ccccc43)o2)cc1OC (stereo not drawn) | -3.65% (inactive)
CC(=O)Oc1ccc(N(C(C)=O)S(=O)(=O)c2ccc(Cl)cc2)cc1 | -0.9% (inactive)
CCc1nc2cccnc2n1-c1ccc(CC(=O)NCCN2CCOCC2)cc1 | 2.4% (inactive)
O=c1cc(-c2ccccc2)sc2ccc(Cl)cc12 | -0.1% (inactive)
Cc1ccc(NC(=O)CN2C(=O)OC(C)(C)C2(C)O)cc1 (stereo not drawn) | -10% (inactive)
CCN(CC)c1ccc(-n2nc3cc(C)c(NC(C)=O)cc3n2)cc1 | 88.6% (inactive)
COC(=O)c1cccc(Cn2nc(C)c(Cl)c2C)c1 | -1.2% (inactive)
Cc1cc2ncn(-c3ccc(S(=O)(=O)N4CCCC4)cn3)c2cc1C | 35.2% (inactive)
S=c1[nH]nc(NCCc2ccccc2)s1 | 86.7% (inactive)
O=C(CSc1ccccc1)Nc1ccc(NC(=O)c2ccco2)cc1 | 9.65% (inactive)
CC(C(=O)N1CCOCC1)C1SC(=O)NC1=O (stereo not drawn) | -3.8% (inactive)
COC(=O)c1cccc(OCC(O)CNC2CCN(Cc3ccccc3)CC2)c1 (stereo not drawn) | 12.9% (inactive)

SMILES | inhibition
CCSc1nnc(SCC(=O)N2CC(=O)Nc3ccccc32)s1 | 12.2% (inactive)
Cc1csc(NC(=O)C2CCC(CNS(=O)(=O)c3cccc4nsnc34)CC2)n1 (stereo not drawn) | -0.3% (inactive)
CC1=NOC(=O)C1C(c1cccc(Br)c1)c1c(C)[nH]n(-c2ccccc2)c1=O (stereo not drawn) | 98.3% (active)
N#CC(C#N)=CNCCc1ccncc1 | -4.8% (inactive)
S=c1ccc2ccccc2[nH]1 | 82.2% (active)
O=C(CCC(=O)N1CCCCc2ccccc21)NC1CCCC1 | -4.6% (inactive)
Cc1ccc(NC(=O)COC(=O)C2CCC2)cc1Cl | -5.6% (inactive)
S=c1[nH]nc(COc2ccccc2)o1 | 64% (active) and 19.4% (inactive)
CCOC(=O)C1=C(C)NC(C)=C(C(=O)OCC)C1C(=O)OCc1cc(=O)n2cc(C)ccc2n1 | -9.2% (inactive)
NCCc1ccc(Cl)cc1 | -11.3% (inactive)
O=C1c2ccccc2C(=O)N1CNc1ccccc1C1CC1 | -16.8% (inactive)
CCOC(=O)c1cc(-c2ccccc2)no1 | -8.95% (inactive)
CC1CCCCC1NC(=O)COc1ccc(C#N)cc1 (stereo not drawn) | -7.1% (inactive)
CC(C)NC(=O)CSc1nc(-c2ccccc2)cn1N | 11.2% (inactive)
O=C(CSc1nc(-c2ccccc2)nc2c1CCCC2)N/N=C/c1ccco1 | -6.4% (inactive)
O=C1CSC2=NC3=C(CCCC3=C3SCCCS3)C(c3ccccc3)N12 (stereo not drawn) | -4.55% (inactive)
Cc1ccc(C(=O)CN(C)C2CCCCC2)cc1 | 12.6% (inactive)
OC1CCN(C(=S)Nc2ccccc2)CC1 | -8.65% (inactive)
S=C(NCCc1ccc(Cl)cc1)Nc1ccccc1 | -14.1% (inactive)
O=C(NC1=NCCS1)c1ccccn1 | -4.65% (inactive)
COc1ccc(Cc2nnc(SCC(=O)Nc3ccc(S(=O)(=O)N4CCCCCC4)cc3)o2)cc1 | -15.5% (inactive)
CCN(CC)c1ccc2oc(=O)c(C)nc2c1 | 94.8% (active)
Cc1[nH]c(=O)[nH]c(=O)c1NC(=O)CSc1nc2c(C)cccc2cc1C#N | -1.15% (inactive)
CCOc1ccc2c(c1)sc1nc(=O)n(-c3ccccc3)c(=O)n12 | 3.85% (inactive)
O=C(O)CN1C(=O)/C(=C2/OC(=O)c3ccccc32)SC1=S | 13.1% (inactive)
Cc1cc(C)nc(NNC(=S)Nc2ccc(S(=O)(=O)N3CCOCC3)cc2)n1 | 54.5% (inactive)

SMILES | inhibition
Cc1cccc(NC(=O)CCn2c(=O)oc3ccccc32)c1 | 3% (inactive)
O=c1[nH][nH]c(=O)c2cc(N3CCCC3)ccc12 | -10.9% (inactive)
CCOC(=O)c1c(N)sc2c1CC(C)(C)OC2 | 64.8% (inactive)
Cc1ccc2[nH]c3c(c2c1)CCCC3O (stereo not drawn) | 53.3% (inactive)
O=C(O)C1CCC(CNCc2cccc(Br)c2)CC1 (stereo not drawn) | -9.65% (inactive)
COCCNc1oc(COc2ccc(Br)cc2)nc1C#N | -15% (inactive)
O=C(NCC1CCN(c2ccc(S(=O)(=O)N3CCOCC3)cc2)CC1)Nc1cccc(F)c1 | -7.4% (inactive)
COc1ccc(-c2nc(CS(=O)(=O)c3ccc(F)cc3)no2)cc1OC | -17% (inactive)
FC(F)(F)c1cccc(-n2c(-c3ccncc3)n[nH]c2=S)c1 | 6% (inactive)
CNC(=O)Cc1nnc(-c2ccc(C)cc2)o1 | -6.1% (inactive)
COc1ccc(Cc2nnc(SC)[nH]c2=O)cc1 | 10.6% (inactive)
COc1ccc(CC(=O)Nc2ccccc2)cc1 | -14.4% (inactive)
O=C(Nc1cccc(Br)c1)C1CC(=O)N(C2CCCC2)C1 (stereo not drawn) | -4.55% (inactive)
O=C(O)CCCN1C(=O)/C(=C2\SC(=S)N(CCCC(=O)O)C2=O)SC1=S | 88.5% (active)
CC1(C)CC(=O)C(Sc2ccc(Cl)cc2)=C(N2CCOCC2)C1 | 4.9% (inactive)
CC(NC(=O)c1ccccc1NC(=O)c1ccco1)C(=O)NN(c1ccccc1)c1ccccc1 (stereo not drawn) | 31.5% (inactive)
Cn1ncc2c(NCc3cccnc3)ncnc21 | 0.9% (inactive)
Cc1occc1-c1nnc2n1N=C(c1ccc(-c3cc(Cl)ccc3Cl)o1)CS2 | 98% (active)
Cc1cc(N2CCN(c3ccccc3)CC2)n2c(nc3ccccc32)c1C#N | 4.55% (inactive)
CCOC(=O)c1oc2ccccc2c1CN1c2cccc3cccc(c23)S1(=O)=O | -5.65% (inactive)
N#Cc1c(-c2c(O)[nH]c3ccccc23)c2c(-c3ccncc3)[nH]nc2oc1=N | -1.15% (inactive)
COc1cc2c(cc1OC)C(c1cc3cc4c(cc3[nH]c1=O)OCO4)N(C(=O)C1CCC1)CC2 (stereo not drawn) | 87.5% (inactive)
Nn1c(SCC(=O)Nc2ccc(S(=O)(=O)N3CCCC3)cc2)nnc1-c1ccccc1 | 87.7% (active)
CC(C)(C)c1ccc(CSc2nc3c(c(=O)[nH]2)CCC3)cc1 | 81.7% (active)
S=C(c1ccc(-c2ccccc2)o1)N1CCCCC1 | 102% (active)
COCCCn1cc(C(=O)c2cc(F)ccc2O)cc(C#N)c1=O | 0.95% (inactive)

SMILES | inhibition
Cc1ccc(Cl)cc1N1CCN(C(=O)/C=C/c2ccc(S(=O)(=O)NCc3ccco3)cc2)CC1 | 5.7% (inactive)
CCOC(=O)c1c(N)sc2c1CCCS2 | 70.4% (active)
COc1cccc(C(=O)Nc2ccc(N3CCCC3)cc2)c1 | -7% (inactive)
O=C(NCCC1=CCCCC1)Nc1ccc(Cl)cc1 | -5% (inactive)
Cc1noc(C)c1C(=O)c1c(C)[nH]n(-c2ccccc2)c1=O | 3.5% (inactive)
Cc1ccccc1NC(=O)CSC(=O)c1ccccc1 | 75% (active)
C=C(C)CNC(=S)NN | 98.5% (active)
COc1ccc(-n2c(SCC(=O)c3ccc4c(c3)NC(=O)CO4)nc3ccccc3c2=O)cc1OC | -1.55% (inactive)
CCN(Cc1nc(-c2ccc(OC)c(OC)c2)no1)C(=O)CCC1CCCCC1 | -0.6% (inactive)
CCOC(=O)c1c(-n2cnnn2)sc(C)c1C | 589% [above what the read-out allows, likely interference] (inactive)
COc1ccc(C2Nn3c(C)nnc3SC2C(=O)N2CCCC2)cc1 (stereo not drawn) | -6.35% (inactive)
c1ccc(OCc2nc(-c3ccccn3)n[nH]2)cc1 | 4.2% (inactive)
Cc1csc(/C(C#N)=N/OC(=O)c2ccco2)n1 | 6.4% (inactive)
O=C(CNCc1ccc2c(c1)OCO2)NCc1ccc2c(c1)OCO2 | 7.9% (inactive)
CCCn1c(SC(C(=O)NC(=O)NC)c2ccccc2)n[nH]c1=O (stereo not drawn) | -3.85% (inactive)
N/C(COc1ccccc1)=N\O | -4.9% (inactive)
CCCCNC(=O)c1cccc(OC)c1 | -2.5% (inactive)
CC(C)(C)CNC(=S)NN | -14.9% (inactive)
CC(O)CNc1nc2ccccc2n1CC(O)COCc1ccco1 (stereo not drawn) | -2.1% (inactive)
N=C1N=C(N)C(Cc2ccccc2)S1 (stereo not drawn) | 84.2% (active)
Cc1ccc(Sc2c(C)[nH]n(-c3ccccc3)c2=O)cc1 | -4.4% (inactive)
COc1cc(/C=C/C(=O)N2CCc3ccccc3C2)cc(OC)c1OC | -28.7% (inactive)
CNCC(=O)Nc1ccc(OC)cc1 | -7.3% (inactive)
NS(=O)(=O)c1ccc(CCNC(=O)CN2CC(=O)Nc3ccccc32)cc1 | 14.2% (inactive)
Cc1onc(-c2ccccc2)c1C(=O)Nc1cccc(C(F)(F)F)c1 | -4.15% (inactive)
